According to ChEMBL document CHEMBL1157539, “Thousands of chemical starting points for antimalarial lead identification” (Nature, 2010):

Experiments:
Assay type in all cases: functional
Plasmodium falciparum [1] = assay: GSK_TCMDC: Inhibition of Plasmodium falciparum 3D7 in whole red blood cells, using parasite LDH activity as an index of growth. Test compounds present at 2uM
Plasmodium falciparum [2] = assay: GSK_TCMDC: Inhibition of Plasmodium falciparum Dd2 in whole red blood cells, using parasite LDH activity as an index of growth. Test compounds present at 2uM
HepG2 = assay: GSK_TCMDC: Percent inhibition of human HepG2 cell line. Test compounds present at 10uM.

Row | SMILES | Inhibition (Plasmodium falciparum [1]) | Inhibition (Plasmodium falciparum [2]) | Inhibition (HepG2)
1 | Cc1ccc(NCC(=O)Nc2ccc(F)c(Cl)c2)cc1S(=O)(=O)N1CCOCC1 | 98% | 97% | 2%
2 | O=C(c1ccc(-c2cnc3[nH]cc(-c4ccc(C(=O)N5CCOCC5)cc4)c3c2)cc1)N1CCOCC1 | 91% | 0% | 19%
3 | Cl.Oc1ccc2c(c1NCC1CCCCC1)CCCC2 | 99% | 99% | 11%
4 | CCN1CCN(c2ccc(Nc3c4ccccc4nc4ccccc34)cc2)CC1 | 99% | 100% | 24%
5 | N=C(N)NN=CC(=O)Nc1cccc(C(F)(F)F)c1.O=S(=O)(O)O | 99% | 25% | 21%
6 | CC(Cc1ccc(COc2ccc(CC(CO)NCCc3cccc(Cl)c3)cc2)cc1)NCCc1cccc(Cl)c1.Cl (stereo not drawn) | 100% | 86% | 99%
7 | O=C(Nc1ccc(OC2CCN(Cc3ccccc3)C2)c(Cl)c1)c1ccsc1.O=C(O)C(F)(F)F (stereo not drawn) | 93% | 75% | 12%
8 | O=C(c1ccc([N+](=O)[O-])o1)N1CCN(c2nc3c(F)cc(F)cc3s2)CC1 | 93% | 86% | 0%
9 | O=[N+]([O-])c1cc2c(cc1C=NNc1nc(=Nc3ccccc3)[nH]c(=Nc3ccccc3)[nH]1)OCO2 | 98% | 46% | 0%
10 | Cc1cc2ncn(-c3nccc(NCc4ccc(F)cc4)n3)c2cc1C.O=C(O)C(F)(F)F | 98% | 83% | 10%
11 | CC(=O)Nc1ccc(S(=O)(=O)NC2=NC(=N)N(OCc3ccc(Cl)c(Cl)c3)C(C)(C)N2)cc1 | 93% | 98% | 44%
12 | Cc1cc(Cl)ccc1N(Cc1ccccc1)c1ccnc(Cl)n1 | 97% | 98% | 16%
13 | COc1ccc(NC(=O)[C@H](Cc2ccccc2)Nc2cc(C)nc(NCCc3ccccc3OC)n2)cc1.O=C(O)C(F)(F)F | 100% | 83% | 10%
14 | CN(C)C(=O)CN1CCN(c2ncnc(N3CCc4c([nH]c5ccccc45)[C@@H]3c3ccc4c(c3)CCO4)n2)CC1 | 99% | 98% | 12%
15 | CC[C@H](C)CNCc1ccc(OCc2cccc(COc3ccc(CNC[C@@H](C)CC)cc3I)c2)c(I)c1.Cl | 99% | 60% | 99%
16 | Cc1ccc2c(OCCN3CCC(Cc4ccc5c(c4)NC(=O)CO5)CC3)cc(F)cc2n1.Cl | 89% | 21% | 24%

Row | SMILES | Inhibition (Plasmodium falciparum [1]) | Inhibition (Plasmodium falciparum [2]) | Inhibition (HepG2)
17 | CC(C)(C)c1ccc(CNC(=O)c2cc(CNC3CCC(N)CC3)ccc2O)cc1 (stereo not drawn) | 94% | 1% | 1%
18 | COc1ccc(Nc2nccc(-c3ccc4c(-c5ccsc5)cnc(N)c4c3)n2)cc1 | 100% | 98% | 38%
19 | CC1CCCN1Cc1ccc(-c2ccc3c(=O)cc(CCc4cccc(F)c4F)n(CC(=O)N(C)Cc4ccc(-c5ccc(C(F)(F)F)cc5)cc4)c3n2)cc1.O=C(O)C(O)C(O)C(=O)O (stereo not drawn) | 100% | 91% | 0%
20 | CCN(CCCN1CCCCC1)c1cc(C)nc(Nc2ccc(C(F)(F)F)cc2)n1.O=C(O)C(F)(F)F | 100% | 99% | 26%
21 | CN1CCN(c2ccc(Nc3nccc(-c4cnn5ncccc45)n3)cc2Cl)CC1 | 95% | 92% | 65%
22 | Cc1cnc(Nc2cccnc2)nc1Nc1ccccc1C(=O)NC(C)C | 85% | 26% | 9%
23 | CC(C)(C)c1ccc(NC(=O)c2cccc(CN3CCCN(CC4CCCCC4)CC3)c2)cc1.O=C(O)C(F)(F)F | 93% | 47% | 97%
24 | COc1ccc(Cl)cc1N1CCN(CCCNC(=O)c2ccc(-c3nc4cc(Cl)c(C)cc4[nH]3)c(F)c2)CC1 | 99% | 91% | 0%
25 | COc1c(CNCCCCCCNCc2cc(Cl)c3ccccc3c2OC)cc(Cl)c2ccccc12.CS(=O)(=O)O | 96% | 45% | 100%
26 | O=C(N[C@@H](CC1CCCCC1)C(=O)NCc1cccc2ccccc12)c1ccc(O)c(-c2ccc(Cl)c(Cl)c2)c1 | 97% | 99% | 0%
27 | COc1ccc2[nH]ccc(=NN=Cc3ccncc3)c2c1 | 99% | 95% | 4%
28 | Cc1ccc(-c2cc(C(=O)Nc3ccc(S(=O)(=O)N4CCCCC4C)cc3)n[nH]2)c(O)c1 (stereo not drawn) | 100% | 99% | 37%
29 | O=C(Nc1cccc(-c2ccc(-c3nc4cc(C(F)(F)F)ccc4[nH]3)cc2)c1)Nc1ccc(Cl)c(Cl)c1 | 100% | 51% | 93%
30 | CC1(C)CN(CCC2CCC(NC(=O)/C=C/c3ccc(F)cc3F)CC2)Cc2ccc(C#N)cc21.Cl (stereo not drawn) | 88% | 77% | 39%
31 | CC(=O)O.CCc1cc2c(cc1CC)CC(NC[C@@H](O)c1ccc(O)c3[nH]c(=O)ccc13)C2 | 100% | 9% | 0%
